# Many of the other results were omitted from the sample, so hits are more common in it than they were.
# RBX1-CUL1 inh – inhibitors of human ROC1-CUL1 ubiquitin ligase activity; E3 ubiquitin-protein ligase RBX1 (Homo sapiens) + Cullin-1 (Homo sapiens), P62877+Q13616; in vitro K48 di-Ub FRET, acceptor:donor ratio, 45 min; inhibition, % at 10 µM; 140,000 tested, 0.6% active; in the data active means inhibition above about 25%
# Target sequence (P62877 whole entry, looked up): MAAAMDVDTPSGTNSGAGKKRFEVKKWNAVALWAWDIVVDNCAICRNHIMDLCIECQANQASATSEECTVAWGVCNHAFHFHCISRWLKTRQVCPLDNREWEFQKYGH
# Target sequence (Q13616 whole entry, looked up): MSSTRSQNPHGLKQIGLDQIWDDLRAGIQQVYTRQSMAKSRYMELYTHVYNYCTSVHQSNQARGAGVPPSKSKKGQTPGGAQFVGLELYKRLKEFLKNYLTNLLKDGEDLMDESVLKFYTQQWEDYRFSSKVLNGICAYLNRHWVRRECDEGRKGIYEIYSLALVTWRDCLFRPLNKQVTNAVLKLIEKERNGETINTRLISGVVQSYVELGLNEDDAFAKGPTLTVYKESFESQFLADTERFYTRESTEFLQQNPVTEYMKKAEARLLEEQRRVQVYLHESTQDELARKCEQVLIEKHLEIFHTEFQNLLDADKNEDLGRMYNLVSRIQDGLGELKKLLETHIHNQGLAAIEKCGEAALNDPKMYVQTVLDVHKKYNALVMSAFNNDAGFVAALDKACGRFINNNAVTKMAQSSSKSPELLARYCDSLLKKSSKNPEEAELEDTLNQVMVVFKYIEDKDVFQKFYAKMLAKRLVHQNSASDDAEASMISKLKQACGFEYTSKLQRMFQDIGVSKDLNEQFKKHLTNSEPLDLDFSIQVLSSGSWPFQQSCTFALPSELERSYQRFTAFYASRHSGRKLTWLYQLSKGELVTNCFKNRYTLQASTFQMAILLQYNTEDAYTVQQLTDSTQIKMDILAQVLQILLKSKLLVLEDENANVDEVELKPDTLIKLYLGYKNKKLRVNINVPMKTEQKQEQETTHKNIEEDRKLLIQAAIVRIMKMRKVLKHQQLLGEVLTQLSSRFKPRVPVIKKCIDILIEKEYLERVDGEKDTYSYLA
# An asterisk follows results filed as active.
SMILES,RBX1-CUL1 inh
CCOc1ccc(C(=O)Nc2cc(Cl)ccc2C(F)(F)F)cc1,4.5
CCCNS(=O)(=O)c1cc(C(=O)NC(C)(C)C)ccc1OC,0.8
CCOC(=O)c1c(NC(=O)C(C)Oc2ccc(F)cc2)sc2c1CCC2 (stereo not given),4.7
CSc1ncc(F)c(=O)n1Cc1ccccc1,-16.9
Cc1ccccc1Sc1ccc([N+](=O)[O-])cn1,0.8
O=S(=O)(O)c1ccc2ncccc2c1,2.5
Cc1ccc(/C=C/C(=O)Nc2ccc(C)c(Cl)c2)o1,65.7*
O=C(Nc1ccc(S(=O)(=O)Nc2ccc(Cl)nn2)cc1)c1ccc(COc2cccc(Cl)c2)o1,14.2
CC(C)OC(=O)c1ccc(Cl)c([N+](=O)[O-])c1,12.8
CCC1CCc2c(sc3[nH]c(=S)n(-c4ccccc4)c(=O)c23)C1 (stereo not given),2.5
C=CCn1nnc(NC(=O)c2cc(Br)ccc2Cl)n1,9.0
O=C(O)c1cc(NC2(c3ccccc3)C(=O)c3ccccc3C2=O)ccc1Cl,-1.6
C1CCC(Nc2nc3nonc3nc2NC2CCC2)C1,5.5
O=C1NN(c2ccc(Br)cc2)C(=O)/C1=C\c1ccc(O)cc1,1.6
COc1ccc(CCN2C(=O)O[C@@H]3CN(Cc4ccncc4)C[C@@H]32)cc1,-8.7
CC(C)c1cc(N)cc(C(=O)O)c1O,2.5
COc1ccc(N=CC2C(=O)Oc3ccccc3C2=O)cc1 (stereo not given),-0.2
CCC(=O)Nc1ccc(C(=O)N/N=C/c2ccc(OC)c3ccccc23)cc1,5.1
Cc1ccc(CSc2nnc(N3C(=O)C(=O)C(C(=O)c4cc5ccccc5o4)C3c3ccc(OCc4ccccc4)cc3)s2)cc1 (stereo not given),46.8*
COc1ccc(CN2CCN(Cc3cnc(SC)nc3)CC2CCO)c(C)c1C (stereo not given),-5.0
Nc1cc(S(=O)(=O)O)c(N)c2ccc(S(=O)(=O)O)cc12,100.8*
CC1=NC(=O)C(C(=O)/C=C/c2ccccc2)=C(C)C1,1.0
O=C1S/C(=C\c2cc(Br)cc(Br)c2O)C(=O)N1c1ccc(Cl)cc1,31.5*
CCOc1cc(C=C2C(=O)NC(=S)NC2=O)cc(Cl)c1OCc1ccc(C(=O)O)cc1,50.4*
COc1ccc(OC)c(Nc2nc(-c3ccc(Cl)cc3Cl)nc3ccccc23)c1,8.2
SMILES,RBX1-CUL1 inh
O=C(Cn1cnnn1)N1CCc2ccccc2C1,-0.9
CCCCCC(=O)N1c2ccccc2C(C)(c2ccccc2)CC1(C)C (stereo not given),6.9
Cc1ccc(NC(=O)CN2C(=O)S/C(=C\c3cccn3-c3cccc(C(=O)O)c3)C2=O)c(C)c1,72.3*
O=C(Nc1ccc(OCCOc2ccccc2)cc1)c1ccco1,13.2
CC1(N2CCOCC2)C(=O)c2ccccc2C1=O,-0.2
N#Cc1c(NC(=O)CCC2CCCCC2)sc2c1CCCCCC2,-1.3
CN(C)c1nc2nonc2nc1N(C)CCc1cnn(C)c1,6.8
COC(=O)[C@]1(C)C[C@H](C(=O)NCC(F)(F)F)[C@H](c2ccccc2Cl)N1C,4.6
O=C(CSc1nnc(-c2ccncc2)n1-c1ccccc1)c1ccc(Cl)cc1,4.7
Cc1ccc(C(O)C#CC23CC4CC(CC(C4)C2)C3)o1 (stereo not given),99.2*
CC(C)(Oc1ccc(C2CCCCC2)cc1)C(=O)O,66.4*
Cc1cccc(C)c1NC(=O)c1cccc(F)c1,-12.3
COC(=O)C1=C(C(=O)OC)SC(=C2C(=S)C(C)(C)N(C(=O)CN3C(=O)c4ccccc4C3=O)c3c(OC)cccc32)S1,-16.8
CSc1ncnc2c1sc1nc(-c3cccs3)cc(C(F)(F)F)c12,-2.5
Cc1ccc(/C=C/C(=O)Nc2nc(-c3ccc(C)c(C)c3)cs2)o1,-4.2
COc1cccc(/C=C/C(=O)c2ccccc2)c1,0.0
COc1cccc(NC(=O)C2(c3ccc(OC)c(OC)c3)CCOCC2)c1,2.2
CN1C(=O)C(=Cc2cc(Br)c(N(C)C)o2)C(=O)N(C)C1=O,0.0
O=C1C=C(c2ccccc2)OC(=O)C1,1.4
COC12C=CC(CC1)C1=C2C(=O)c2c(OC(=O)c3ccccc3)ccc(OC(=O)c3ccccc3)c2C1=O (stereo not given),70.8*
COc1cc(NC(=O)/C=C\c2ccc(C)o2)c(OC)cc1Cl,4.3
O=C1c2ccccc2-c2nc3ccc(Cl)cc3nc21,-1.5
COC(=O)C1(C(F)(F)F)N=C2C(Cl)=CC(Cl)=CN2C(c2ccccc2F)=N1 (stereo not given),5.8
COc1cc(/C=C2/C(=O)NN(c3ccc(C)cc3)C2=O)cc(Cl)c1OC,7.6
NC(=O)c1c(SCC(=O)c2ccccc2)sc(C(=O)c2ccccc2)c1N,31.1*
SMILES,RBX1-CUL1 inh
O=C(Nc1ccc(-c2ccco2)cc1)C1CCCN(C(=O)c2ccccn2)C1 (stereo not given),7.9
O=C(C1CCCCC1)N1CCN(Cc2ccco2)CC1,-2.0
O=C(c1ccc2ccccc2c1)C1CCCN(C(=O)CCN2CCCC2=O)C1 (stereo not given),-5.3
Clc1nn2nnnc2c2ccccc12,29.7*
CCOC(=O)c1nn(-c2ccc3c(c2)OCCO3)cc1O,2.1
CCOC(=O)c1cc(-c2ccc(/C=C3/C(=O)ON=C3C)o2)ccc1Cl,-2.1
COc1ccccc1C1NCCS1 (stereo not given),33.1*
Cn1nccc1C(=O)C#Cc1ccccc1,61.9*
Nc1ccc(Br)c2cccnc12,62.3*
O=C(Nc1cccc(O)c1)c1cccc2ccccc12,-2.6
CC1=NC(=O)NC(c2ccccc2Br)C1C(=O)Nc1ccc(Cl)cc1 (stereo not given),-2.2
CN1c2cccc3cccc(c23)N(C)C1c1cccs1,78.0*
O=C1NC(O)(C(F)(F)F)C(=O)N2CCCC12 (stereo not given),-0.8
C=CCN1C(=O)S/C(=C/c2ccc(-c3cc(C(=O)O)ccc3C)o2)C1=O,6.8
CC(NS(=O)(=O)c1ccc(Cl)cc1)c1ccccc1 (stereo not given),-13.6
N#CCc1nccc2sc3ccccc3c12,2.9
C=CCOC(=O)c1cc(-c2ccc(/C=C3/C(=O)NN(c4ccc(F)c(Cl)c4)C3=O)o2)ccc1Cl,1.3
CCOC(CCC1C(CO)c2ccccc2N1C(C)=O)OCC (stereo not given),-0.5
Cc1c(C(=O)O)cccc1-c1ccc(/C=C2/SC(=O)N(Cc3cc4c(cc3Cl)OCO4)C2=O)o1,6.3
CC(C)Oc1ccc(C(=O)C2C(=O)C(=O)N(c3ccccn3)C2c2ccc(Cl)cc2)cc1 (stereo not given),-4.1
C=CCN1N=C(C)Cn2c1nc1c2c(=O)n(CCC)c(=O)n1C,-12.0
COc1cc(/C=C2\C(=O)NN(c3ccccc3)C2=O)cc(Br)c1OCc1ccc(C)cc1,8.1

# Screening data (PubChem BioAssay)
